About 2,000 (36%) of roughly 5,500 compounds were called active. About 18% were inconclusive and are not listed. No stated cut-off is given here; in the data, active means normalized growth mostly below about 0.91 (no sharp cut-off); inconclusive means no clear call, values can overlap the other calls; inactive means mostly above about 0.92. Some of the results follow.
Test: chemical genetic growth profiling, strain panel (AID 1159580);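 further: tested at 20 µM; growth read once vehicle control cultures reached saturation at 30 °C; 1 = growth at the plate median or of vehicle wells; lower values mean less growth of the strain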
Details: growth OD

Measured: normalized growth

COc1ccc(-c2oc3c(CC=C(C)C)c(O[C@@H]4O[C@H](CO)[C@@H](O)[C@H](O)[C@H]4O)cc(O)c3c(=O)c2O[C@@H]2O[C@@H](C)[C@H](O)[C@@H](O)[C@H]2O)cc1
inactive: S. cerevisiae deletion strains, locus YJR066W, strain TOR1, hits give low values 0.949 | S. cerevisiae deletion strains, locus YKL009W, strain mrt4, hits give low values 0.963 | S. cerevisiae deletion strains, locus YKL068W, hits give low values 0.986 | S. cerevisiae deletion strains, locus YKL085W, strain MDH1 (second series), hits give low values 0.975 | S. cerevisiae deletion strains, locus YKL085W, strain MDH1, hits give low values 0.975 | S. cerevisiae deletion strains, locus YKL160W, strain elf1, hits give low values 1 | S. cerevisiae deletion strains, locus YKL190W, strain CNB1, hits give low values 1.02 | S. cerevisiae deletion strains, locus YKR001C, strain vps1, hits give low values 0.993 | S. cerevisiae deletion strains, locus YKR026C, strain gcn3, hits give low values 1.04 | S. cerevisiae deletion strains, locus YKR091W, strain srl3, hits give low values 1.03 | S. cerevisiae deletion strains, locus YLL001W, strain dnm1, hits give low values 1.01 | S. cerevisiae deletion strains, locus YLL026W, hits give low values 1.04 | S. cerevisiae deletion strains, locus YLL041C, strain sdh2, hits give low values 1.04 | S. cerevisiae deletion strains, locus YLR027C, strain aat2, hits give low values 1.03 | S. cerevisiae deletion strains, locus YLR039C, strain RIC1, hits give low values 1.01 | S. cerevisiae deletion strains, locus YLR058C, strain SHM2, hits give low values 0.988 | S. cerevisiae deletion strains, locus YLR102C, strain apc9, hits give low values 0.974 | S. cerevisiae deletion strains, locus YLR113W, strain HOG1, hits give low values 1.04 | S. cerevisiae deletion strains, locus YLR221C, strain rsa3, hits give low values 1.04 | S. cerevisiae deletion strains, locus YLR258W, strain gsy2, hits give low values 1.01 | S. cerevisiae deletion strains, locus YLR262C, strain YPT6 (second series), hits give low values 1.05 | S. cerevisiae deletion strains, locus YLR262C, strain YPT6, hits give low values 0.971 | S. cerevisiae deletion strains, locus YLR268W, strain sec22, hits give low values 0.969 | S. cerevisiae deletion strains, locus YLR320W, strain mms22, hits give low values 1.04 | S. cerevisiae deletion strains, locus YLR330W, strain CHS5, hits give low values 1.01 | S. cerevisiae deletion strains, locus YLR342W, strain FKS1 (second series), hits give low values 1.06 | S. cerevisiae deletion strains, locus YLR342W, strain FKS1, hits give low values 1.04 | S. cerevisiae deletion strains, locus YLR357W, strain rsc2, hits give low values 1.02 | S. cerevisiae deletion strains, locus YLR370C, strain arc18, hits give low values 1.02 | S. cerevisiae deletion strains, locus YLR371W, strain rom2, hits give low values 0.965 | S. cerevisiae deletion strains, locus YLR384C, strain iki3, hits give low values 1.01 | S. cerevisiae deletion strains, locus YLR418C, strain cdc73, hits give low values 0.998 | S. cerevisiae deletion strains, locus YML016C, strain PPZ1, hits give low values 1 | S. cerevisiae deletion strains, locus YML032C, strain rad52, hits give low values 1 | S. cerevisiae deletion strains, locus YML120C, strain ndi1, hits give low values 1.02 | S. cerevisiae deletion strains, locus YML124C, strain tub3, hits give low values 0.975 | S. cerevisiae deletion strains, locus YMR058W, strain fet3, hits give low values 1.04 | S. cerevisiae deletion strains, locus YMR078C, strain ctf18, hits give low values 0.977 | S. cerevisiae deletion strains, locus YMR125W, strain sto1, hits give low values 1.04 | S. cerevisiae deletion strains, locus YMR129W, hits give low values 1.04 | S. cerevisiae deletion strains, locus YMR205C, strain PFK2, hits give low values 1.04 | S. cerevisiae deletion strains, locus YMR223W, strain ubp8, hits give low values 0.979 | S. cerevisiae deletion strains, locus YMR231W, strain pep5, hits give low values 1 | S. cerevisiae deletion strains, locus YMR263W, strain SAP30, hits give low values 1 | S. cerevisiae deletion strains, locus YMR307W, strain GAS1, hits give low values 1.15 | S. cerevisiae deletion strains, locus YNL067W, strain RPL9B, hits give low values 0.963 | S. cerevisiae deletion strains, locus YNL071W, strain lat1, hits give low values 1.03 | S. cerevisiae deletion strains, locus YNL128W, strain TEP1, hits give low values 0.974 | S. cerevisiae deletion strains, locus YNL183C, strain NPR1, hits give low values 0.952 | S. cerevisiae deletion strains, locus YNL209W, strain ssb2, hits give low values 1.03 | S. cerevisiae deletion strains, locus YNL233W, strain BNI4, hits give low values 0.99 | S. cerevisiae deletion strains, locus YNL248C, strain rpa49, hits give low values 1.04 | S. cerevisiae deletion strains, locus YNL250W, strain rad50, hits give low values 0.93 | S. cerevisiae deletion strains, locus YNL271C, strain bni1, hits give low values 0.965 | S. cerevisiae deletion strains, locus YNL298W, strain CLA4, hits give low values 0.981 | S. cerevisiae deletion strains, locus YNL307C, strain MCK1, hits give low values 0.979 | S. cerevisiae deletion strains, locus YNL322C, strain KRE1 (second series), hits give low values 1.03 | S. cerevisiae deletion strains, locus YNR049C, strain mso1, hits give low values 1.03 | S. cerevisiae deletion strains, locus YNR052C, strain pop2, hits give low values 0.984 | S. cerevisiae deletion strains, locus YOL012C, strain htz1 0.851 | S. cerevisiae deletion strains, locus YOL147C, strain pex11, hits give low values 0.989 | S. cerevisiae deletion strains, locus YOR001W, strain rrp6, hits give low values 1.05 | S. cerevisiae deletion strains, locus YOR061W, strain CKA2, hits give low values 0.992 | S. cerevisiae deletion strains, locus YOR069W, strain VPS5, hits give low values 0.999 | S. cerevisiae deletion strains, locus YOR070C, strain gyp1, hits give low values 1.01 | S. cerevisiae deletion strains, locus YOR080W, strain dia2, hits give low values 1.04 | S. cerevisiae deletion strains, locus YOR083W, strain WHI5, hits give low values 0.988 | S. cerevisiae deletion strains, locus YOR106W, strain vam3, hits give low values 0.989 | S. cerevisiae deletion strains, locus YOR136W, strain idh2, hits give low values 0.985 | S. cerevisiae deletion strains, locus YOR144C, strain elg1, hits give low values 1 | S. cerevisiae deletion strains, locus YOR184W, strain ser1, hits give low values 0.984 | S. cerevisiae deletion strains, locus YOR231W, strain MKK1, hits give low values 1.02 | S. cerevisiae deletion strains, locus YOR265W, strain rbl2, hits give low values 1.02 | S. cerevisiae deletion strains, locus YOR270C, strain vph1, hits give low values 0.999 | S. cerevisiae deletion strains, locus YOR290C, strain snf2, hits give low values 0.981 | S. cerevisiae deletion strains, locus YOR316C, strain cot1, hits give low values 0.976 | S. cerevisiae deletion strains, locus YPL051W, strain arl3, hits give low values 1.02 | S. cerevisiae deletion strains, locus YPL055C, strain LGE1, hits give low values 1 | S. cerevisiae deletion strains, locus YPL078C, strain atp4, hits give low values 0.986 | S. cerevisiae deletion strains, locus YPL106C, strain sse1, hits give low values 1.04 | S. cerevisiae deletion strains, locus YPL240C, strain hsp82, hits give low values 1.02 | S. cerevisiae deletion strains, locus YPL241C, strain CIN2, hits give low values 0.99 | S. cerevisiae deletion strains, locus YPL256C, strain CLN2, hits give low values 1 | S. cerevisiae deletion strains, locus YPR119W, strain clb2, hits give low values 0.98 | S. cerevisiae deletion strains, locus YPR141C, strain kar3, hits give low values 0.968 | S. cerevisiae deletion strains, locus YPR163C, strain tif3, hits give low values 0.978 | S. cerevisiae deletion strains, locus YPR167C, strain met16, hits give low values 0.983 | S. cerevisiae deletion strains, strain wtn01, hits give low values 0.986 | S. cerevisiae strains, strain wild type, hits give low values 1.01

— PubChem BioAssay AID1159580 (chemical genetic matrix, 2015)
